# Screening results (PubChem)
# In the library only some 1.5% were active in any assay of this set; here they are far more common.
# RAD54 branch: inhibitors of human RAD54 branch migration. Q92698. RAD54 Holliday junction branch migration, FAM/BHQ fluorescence. inhibition, % at 10.4 µM. 360,000 compounds, 0.14% hits. AID 602329;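 active means mean normalized replicate activity at least 40 and at least half of replicates scoring 40 or more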;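 further: inhibitors cause a drop in the FAM fluorescence signal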
# CendR NRP1 mod: NRP-1/CendR interaction modulation | FAM-RPARPAR peptide binding to NRP-1, fluorescence polarization | 360,000 compounds, 0.85% hits | inhibition, % at 25 µM | O14786 | AID 602438;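 active means inhibition or corrected inhibition above about 18%, plus a signal ratio from 0.5 to 1.5, limit read from the data, passing the limit was not always enough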
# Target sequence (O14786 whole entry, looked up): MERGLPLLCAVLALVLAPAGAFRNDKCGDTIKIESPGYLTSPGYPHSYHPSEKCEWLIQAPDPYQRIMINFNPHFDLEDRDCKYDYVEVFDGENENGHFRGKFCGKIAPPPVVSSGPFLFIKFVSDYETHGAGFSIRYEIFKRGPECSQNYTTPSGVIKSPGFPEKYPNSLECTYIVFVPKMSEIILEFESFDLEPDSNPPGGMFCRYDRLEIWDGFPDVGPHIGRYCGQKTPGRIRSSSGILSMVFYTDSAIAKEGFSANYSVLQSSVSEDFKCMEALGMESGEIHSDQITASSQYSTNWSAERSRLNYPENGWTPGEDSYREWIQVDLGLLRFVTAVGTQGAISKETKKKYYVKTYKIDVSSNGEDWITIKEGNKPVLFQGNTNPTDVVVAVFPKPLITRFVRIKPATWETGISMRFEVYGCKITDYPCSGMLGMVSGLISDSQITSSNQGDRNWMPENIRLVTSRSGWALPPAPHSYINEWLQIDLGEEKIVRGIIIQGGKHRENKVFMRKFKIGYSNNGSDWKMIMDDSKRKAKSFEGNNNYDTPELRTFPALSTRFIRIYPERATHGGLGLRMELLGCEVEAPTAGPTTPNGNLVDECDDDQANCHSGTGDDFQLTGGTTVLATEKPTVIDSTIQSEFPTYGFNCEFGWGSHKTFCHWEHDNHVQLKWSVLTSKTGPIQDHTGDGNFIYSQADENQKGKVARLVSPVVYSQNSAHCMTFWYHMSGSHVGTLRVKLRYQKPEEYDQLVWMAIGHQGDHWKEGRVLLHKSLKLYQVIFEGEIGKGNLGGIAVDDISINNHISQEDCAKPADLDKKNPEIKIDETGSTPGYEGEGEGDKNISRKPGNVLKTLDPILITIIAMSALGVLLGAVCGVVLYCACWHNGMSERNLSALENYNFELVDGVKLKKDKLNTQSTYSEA
# miR-122 sensor: blocks miR-122 activity in Huh7 sensor cells | Huh7 miR-122 Renilla luciferase sensor, 48 h; neutral wells = 0, positive control = 100 | activation (reporter increase), % at 12.5 µM | 340,000 compounds, 0.3% hits | AID 602342;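 active means mean replicate activation score at least 90 and every replicate individually at or above 90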;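 further: higher luciferase means less miR-122 activity so hits act as miR-122 inhibitors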
# RAD52 anneal inh: RAD52 (human) annealing inhibition | 360,000 compounds, 0.46% hits | inhibition, % at 18.7 µM | recombinant RAD52 DNA annealing, FRET fluorescence | P43351;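 active means every replicate showing at least 50% inhibition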
# Glyco luc inh: N-linked glycosylation inhibition; D54 ERlucT glycosylation luciferase reporter, 24 h; percent of 100 nM tunicamycin response; reporter increase, % at 12.5 µM; 360,000 compounds, 0.23% hits;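 active means mean luciferase reporter signal, scaled so untreated is 0 and the glycosylation-blocking control 100, at or above a set limit in every replicate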;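 further: luciferase carries N-glycosylation sites so blocking glycosylation raises the light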
# DNA FID counter: displaces DNA intercalator in HCV helicase counter-screen. DNA fluorescent intercalator displacement, fluorescence. 290,000 compounds, 0.17% hits. AID 1845. inhibition, % at 7.9 µM; in the data active means inhibition above about 37%;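 further: higher means more ethidium bromide displaced from hairpin DNA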
# Numbers stand for hits; n = inactive; x = no result given; ! = a repeat was not active; [ ] = dose if it differs, or a comment.
SMILES,RAD54 branch,CendR NRP1 mod,miR-122 sensor,RAD52 anneal inh,Glyco luc inh,DNA FID counter
COc1ccccc1N1CCN(C2CCCN(C(=O)CN3CCCCC3=O)C2)CC1 (configuration not stated),n,20,n,n,n,n
Cc1cc2c(cc1C)NC(c1nc3ccccc3[nH]1)C1=C(CC(C)(C)CC1=O)N2 (configuration not stated),n,29,n,x,n,n
O=C(C(=Cc1ccccc1)c1ccccc1)c1ccccc1,x,n,x,n,n,x
C[C@H](CO)N1C[C@H](C)[C@H](CN(C)CC2CC2)Oc2c(NC(=O)c3ccc(-c4nccs4)cc3)cccc2C1=O,x,x,x,n,x,x
Cc1occc1C(=O)NC(C)CCc1ccccc1 (configuration not stated),n,24,n,x,n,n
CO[C@H]1CN(C)C(=O)c2ccc(NC(=O)Nc3cccc(F)c3)cc2OC[C@@H](C)N(C(=O)C2CC2)C[C@H]1C,x,x,n,x,x,x
Cc1noc(C)c1S(=O)(=O)Nc1ccc2c(c1)C(=O)N([C@@H](C)CO)C[C@H](C)[C@H](CN(C)C(=O)Nc1ccc(F)cc1)OCCCC[C@H](C)O2,n,x,n,n,x,x
O=C(c1cccc(C(F)(F)F)c1)N1CCC(=O)N(C(CO)Cc2ccccc2)CC1 (configuration not stated),n,n,x,n,n,x
CCOC1=C2[C@@H](CN(S(=O)(=O)c3ccccc3C)[C@H]2c2ccc(Cl)cc2)[C@H]2C(=O)N(c3ccccc3)C(=O)[C@H]2C1,n,22.2,n,n,n,x
O=C(Nc1nc2ccc(S(=O)(=O)N3CCCCC3)cc2s1)C1CCCO1 (configuration not stated),n,n,n,x,n,n
Cc1ccc(-c2cc(NC=O)c3ncc(-c4cccc(C(=O)N(C)C)c4)n3c2)cc1,n,n,n,n,n,x
C[C@@H]1CCCCO[C@H](CN(C)Cc2ccc3c(c2)OCO3)[C@@H](C)CN([C@@H](C)CO)C(=O)c2cc(NC(=O)Nc3ccc(C(F)(F)F)cc3)ccc2O1,n,x,n,61.2,x,x
COc1ccc(-c2c(-c3ccsc3)oc3ccc(N4CCOCC4)cc23)cn1,n,n,n,x,n,x
CO[C@H]1CN(C)C(=O)c2ccc(NS(=O)(=O)c3cn(C)cn3)cc2OC[C@H](C)N(C)C[C@@H]1C,x,x,x,n,x,x
CCC[C@@H](CN[C@@H](CNC)[C@H](C)CC)NCC1CCC(C(C)(C)C)CC1 (some centres not stated),n,n,n,n,n,40
C[C@@H]1CN([C@@H](C)CO)C(=O)Cc2cc(NC(=O)CCCN(C)C)ccc2O[C@@H]1CN(C)CC1CCCCC1,n,x,n,n,x,x
CNC[C@H]1Oc2cc(C#Cc3ccc(OC)cc3)ccc2S(=O)(=O)N([C@@H](C)CO)C[C@@H]1C,n,x,n,52,x,x
Fc1cccc(CN2C[C@@H]3N[C@H](C2)C3c2ccc(-c3cncnc3)cc2)c1 (some centres not stated),x,x,x,n,x,x
OC1CCCN(Cc2ccc3ccc4cccc5ccc2c3c45)C1 (configuration not stated),91,n,x,x,57,n
C=CCC1(CC=C)CCCN1C(=O)c1cc(COc2cncc(Cl)c2)on1,n,n,n,n,n,n
COC/C=C/C1=CC2=CC(=O)C(C)(OC(=O)c3cnc4ccccc4n3)C(=O)C2=CN1Cc1ccc(OC)cc1 (configuration not stated),n,37.0,n,n,n,x
CC(=O)C1=C(O)C(=O)N(Cc2ccco2)C1c1ccccc1F (configuration not stated),x,n,x,n,n,n
CC(c1ccccc1)N1C(=O)c2ccc(C(=O)Nc3ccccc3C(=O)O)cc2C1=O (configuration not stated),n,n,x,n,n,43
CC(=O)NNc1nc(-c2ccccc2)cs1,x,n,x,n,n,n
Nc1ccc(C#Cc2c(-c3ccsc3)oc3ccc(N4CCOCC4)cc23)cc1,n,26,n,n,n,x
SMILES,RAD54 branch,CendR NRP1 mod,miR-122 sensor,RAD52 anneal inh,Glyco luc inh,DNA FID counter
C[C@@H]1CN([C@H](C)CO)S(=O)(=O)c2ccc(C#CC3(O)CCCC3)cc2O[C@H]1CN(C)C,n,x,n,n,x,x
COc1ccc(-c2ccc3n(c2=O)C[C@H]2[C@H](CO)[C@@H](C(=O)N4CCOCC4)N[C@@H]32)cc1,n,x,x,n,x,x
Fc1ccc(-n2nnc(-c3cccnc3)n2)cc1,n,27,n,n,n,n
CCOc1cc(S(=O)(=O)NCc2ccc(OC)cc2)c(OCC)cc1-n1cnnn1,n,n,n,x,30,n
OC[C@H]1[C@H](c2ccc(C#Cc3ccccc3F)cc2)[C@H]2CN(CC3CCOCC3)CCCCN21,n,x,n,n,x,x
CC(=O)Nc1ccc(S(=O)(=O)NCCC(=O)NCCCc2ccccc2)cc1,n,22,n,n,n,x
CC(C)(C)OC(=O)Nc1ncnc2c1ncn2C1OC(CO)C2OC(C)(C)OC21 (configuration not stated),n,n,x,n,n,n
Cc1ccc(-c2ccc3c(c2)O[C@@H](CN(C)C(=O)CN(C)C)[C@@H](C)CN([C@H](C)CO)S3(=O)=O)cc1,n,x,n,58,x,x
COC(=O)C(CC(C)C)Oc1ccc2c(C)cc(=O)oc2c1 (configuration not stated),n,n,152.2,x,n,n
C[C@H]1CN([C@@H](C)CO)S(=O)(=O)c2ccc(C#CCN(C)C)cc2O[C@@H]1CN(C)Cc1ccc2c(c1)OCO2,n,x,104[16.7 µM],n,x,x
COc1cc(-c2cnc3c(NC(C)=O)cc(-c4ccccc4CN(C)C)cn23)cc(OC)c1OC,n,n,n,n,40,x
CCCNC(=O)N1CC2(C1)[C@H](c1ccccc1)[C@H](CO)N2C(=O)C1CC1,x,x,x,n,x,x
C[C@@H]1CN([C@H](C)CO)S(=O)(=O)c2ccc(-c3ccncc3)cc2O[C@@H]1CN(C)C(=O)C1CCCCC1,x,x,n,x,x,x
COc1cc(-c2noc(C)c2-c2ccc3[nH]ccc3c2)cc(OC)c1OC,n,n,x,x,48,n
NC(=O)C(c1ccc(Cl)cc1)c1ncc(C(F)(F)F)cc1Cl (configuration not stated),n,n,n,x,n,n
CC(C)NC(=O)NCC[C@H]1CC[C@H](NC(=O)CN(C)C)[C@H](CO)O1,n,x,n,n,x,x
C[C@@H]1CN([C@@H](C)CO)C(=O)c2cc(NC(=O)C3CCCCC3)ccc2O[C@@H](C)CCCCO[C@@H]1CN(C)C(=O)Nc1ccc(C(F)(F)F)cc1,n,x,n,60.5,x,x
C[C@H](CO)N1C[C@H](C)[C@@H](CN(C)S(C)(=O)=O)Oc2cc(C#Cc3ccccc3)ccc2S1(=O)=O,n,x,130[16.7 µM],n,x,x
C[C@H](CO)N1C[C@H](C)[C@@H](CN(C)Cc2ccc(C(=O)O)cc2)OCCCC[C@H](C)Oc2ccc(NC(=O)c3ccncc3)cc2C1=O,n,x,n,96,x,x
Cc1cc(Cl)ccc1NC(=O)c1ccc2c(c1)CCN2S(C)(=O)=O,n,16,n,n,n,n
CC(=O)c1ccc(OCC(O)CN2CCN(CCN3C(=O)c4cccc5cccc(c45)C3=O)CC2)cc1 (configuration not stated),x,n,x,x,56,n
